Values joined by “and” are separate entries in the source; they are usually repeats but may differ in a detail not shown here. Equal entries are not always repeated. The whole screen tested about 5,500 compounds, of which about 2,000 (36%) were called active. Roughly 18% stayed inconclusive and do not appear here. Cut-off read from the data, not from the text of the source: active = normalized growth mostly below about 0.91 (no sharp cut-off); inconclusive = no clear call, values can overlap the other calls; inactive = mostly above about 0.92. The list shows a part of the results.
Assay: chemical genetic growth profiling, strain panel (AID 1159580);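 note: tested at 20 µM; growth read once vehicle control cultures reached saturation at 30 °C; 1 = growth at the plate median or of vehicle wells; lower values mean less growth of the strain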
Conditions: growth OD

Measured: normalized growth

COC(=O)C[C@H]1C(C)(C)C(=O)[C@@H]2CC3=C(CC[C@]4(C)C3=CC(=O)O[C@H]4c3ccoc3)[C@@]1(C)C2=O
inactive: S. cerevisiae deletion strains, locus YAL021C, strain ccr4, active compounds read low 1.02 | S. cerevisiae deletion strains, locus YAL026C, strain drs2, active compounds read low 0.985 | S. cerevisiae deletion strains, locus YAL030W, strain snc1, active compounds read low 0.979 | S. cerevisiae deletion strains, locus YBL061C, strain skt5, active compounds read low 0.986 | S. cerevisiae deletion strains, locus YBR009C, strain hhf1, active compounds read low 0.983 | S. cerevisiae deletion strains, locus YBR021W, strain FUR4, active compounds read low 0.992 | S. cerevisiae deletion strains, locus YBR023C, strain chs3, active compounds read low 0.976 | S. cerevisiae deletion strains, locus YBR171W, strain sec66, active compounds read low 0.947 | S. cerevisiae deletion strains, locus YBR229C, strain ROT2, active compounds read low 1 | S. cerevisiae deletion strains, locus YBR231C, strain swc5, active compounds read low 0.968 | S. cerevisiae deletion strains, locus YBR279W, strain paf1, active compounds read low 0.988 | S. cerevisiae deletion strains, locus YCL011C, strain gbp2, active compounds read low 0.953 | S. cerevisiae deletion strains, locus YCL016C, strain dcc1, active compounds read low 0.993 | S. cerevisiae deletion strains, locus YCL029C, strain bik1, active compounds read low 1.02 | S. cerevisiae deletion strains, locus YCL061C, strain MRC1, active compounds read low 1 | S. cerevisiae deletion strains, locus YCL069W, strain vba3, active compounds read low 0.958 | S. cerevisiae deletion strains, locus YCR088W, strain abp1, active compounds read low 0.96 | S. cerevisiae deletion strains, locus YDL005C, strain med2, active compounds read low 0.966 | S. cerevisiae deletion strains, locus YDL035C, strain GPR1, active compounds read low 0.996 | S. cerevisiae deletion strains, locus YDL040C, strain nat1, active compounds read low 0.966 | S. cerevisiae deletion strains, locus YDL074C, strain BRE1, active compounds read low 1 | S. cerevisiae deletion strains, locus YDL101C, strain DUN1, active compounds read low 1 | S. cerevisiae deletion strains, locus YDL134C, strain PPH21, active compounds read low 1 | S. cerevisiae deletion strains, locus YDL185W, strain tfp1, active compounds read low 1.01 | S. cerevisiae deletion strains, locus YDL192W, strain arf1, active compounds read low 1.02 | S. cerevisiae deletion strains, locus YDR001C, strain nth1, active compounds read low 0.979 | S. cerevisiae deletion strains, locus YDR069C, strain doa4, active compounds read low 0.961 | S. cerevisiae deletion strains, locus YDR101C, strain arx1, active compounds read low 1.01 | S. cerevisiae deletion strains, locus YDR137W, strain rgp1, active compounds read low 1 | S. cerevisiae deletion strains, locus YDR159W, strain sac3, active compounds read low 0.962 | S. cerevisiae deletion strains, locus YDR162C, strain NBP2, active compounds read low 1.01 | S. cerevisiae deletion strains, locus YDR195W, strain ref2 0.956 | S. cerevisiae deletion strains, locus YDR297W, strain sur2, active compounds read low 0.977 | S. cerevisiae deletion strains, locus YDR318W, strain mcm21, active compounds read low 1.02 | S. cerevisiae deletion strains, locus YDR334W, strain swr1, active compounds read low 0.961 | S. cerevisiae deletion strains, locus YDR335W, strain msn5, active compounds read low 0.968 | S. cerevisiae deletion strains, locus YDR388W, active compounds read low 1.01 | S. cerevisiae deletion strains, locus YDR392W, strain spt3, active compounds read low 0.96 | S. cerevisiae deletion strains, locus YDR502C, strain sam2, active compounds read low 1 | S. cerevisiae deletion strains, locus YEL003W, strain gim4, active compounds read low 0.973 | S. cerevisiae deletion strains, locus YEL037C, strain rad23, active compounds read low 0.962 | S. cerevisiae deletion strains, locus YEL061C, strain CIN8 (second series), active compounds read low 0.958 | S. cerevisiae deletion strains, locus YEL061C, strain CIN8, active compounds read low 0.999 | S. cerevisiae deletion strains, locus YER015W, strain faa2, active compounds read low 0.985 | S. cerevisiae deletion strains, locus YER016W, strain bim1, active compounds read low 0.971 | S. cerevisiae deletion strains, locus YER110C, active compounds read low 1.02 | S. cerevisiae deletion strains, locus YER111C, strain swi4, active compounds read low 0.953 | S. cerevisiae deletion strains, locus YER155C, strain BEM2 (second series), active compounds read low 0.988 | S. cerevisiae deletion strains, locus YER155C, strain BEM2, active compounds read low 1 | S. cerevisiae deletion strains, locus YER167W, strain BCK2, active compounds read low 1.01 | S. cerevisiae deletion strains, locus YFR010W, strain ubp6, active compounds read low 0.961 | S. cerevisiae deletion strains, locus YGL078C, strain dbp3, active compounds read low 1.03 | S. cerevisiae deletion strains, locus YGL086W, strain mad1, active compounds read low 1 | S. cerevisiae deletion strains, locus YGL167C, strain pmr1, active compounds read low 0.988 | S. cerevisiae deletion strains, locus YGL173C, strain kem1, active compounds read low 0.975 | S. cerevisiae deletion strains, locus YGL227W, strain vid30, active compounds read low 0.976 | S. cerevisiae deletion strains, locus YGL240W, strain doc1, active compounds read low 0.954 | S. cerevisiae deletion strains, locus YGL248W, strain PDE1, active compounds read low 1.01 | S. cerevisiae deletion strains, locus YGL253W, strain hxk2, active compounds read low 0.951 | S. cerevisiae deletion strains, locus YGR135W, strain pre9, active compounds read low 1.01 | S. cerevisiae deletion strains, locus YGR229C, strain SMI1, active compounds read low 1.01 | S. cerevisiae deletion strains, locus YGR252W, strain gcn5, active compounds read low 1 | S. cerevisiae deletion strains, locus YHR013C, strain ard1, active compounds read low 0.981 | S. cerevisiae deletion strains, locus YHR027C, strain rpn1, active compounds read low 0.994 | S. cerevisiae deletion strains, locus YHR030C, strain SLT2, active compounds read low 0.985 | S. cerevisiae deletion strains, locus YHR079C, strain IRE1 (second series), active compounds read low 1.02 | S. cerevisiae deletion strains, locus YHR079C, strain IRE1, active compounds read low 0.974 | S. cerevisiae deletion strains, locus YHR094C, strain hxt1, active compounds read low 1.01 | S. cerevisiae deletion strains, locus YHR129C, strain ARP1, active compounds read low 0.998 | S. cerevisiae deletion strains, locus YHR142W, strain chs7, active compounds read low 0.965 | S. cerevisiae deletion strains, locus YHR200W, strain rpn10, active compounds read low 0.996 | S. cerevisiae deletion strains, locus YIL066C, strain RNR3, active compounds read low 0.999 | S. cerevisiae deletion strains, locus YIL073C, strain SPO22, active compounds read low 1.09 | S. cerevisiae deletion strains, locus YIL125W, strain kgd1, active compounds read low 1.01 | S. cerevisiae deletion strains, locus YIR030C, strain dcg1, active compounds read low 1.02 | S. cerevisiae deletion strains, locus YJL092W, strain hpr5, active compounds read low 0.964 | S. cerevisiae deletion strains, locus YJL095W, strain BCK1 (second series), active compounds read low 0.99 | S. cerevisiae deletion strains, locus YJL095W, strain BCK1, active compounds read low 1.01 and 0.983 | S. cerevisiae deletion strains, locus YJL115W, strain asf1, active compounds read low 0.97 | S. cerevisiae deletion strains, locus YJL129C, strain trk1, active compounds read low 0.959 | S. cerevisiae deletion strains, locus YJL134W, strain LCB3, active compounds read low 1 | S. cerevisiae deletion strains, locus YJL154C, strain vps35, active compounds read low 0.966 | S. cerevisiae deletion strains, locus YJL164C, strain tpk1, active compounds read low 0.994 | S. cerevisiae deletion strains, locus YJL166W, strain qcr8, active compounds read low 0.973 | S. cerevisiae deletion strains, locus YJL168C, strain set2, active compounds read low 1.02 | S. cerevisiae deletion strains, locus YJL187C, strain SWE1 (second series), active compounds read low 1.01 | S. cerevisiae deletion strains, locus YJL187C, strain SWE1, active compounds read low 0.993 | S. cerevisiae deletion strains, locus YJR066W, strain TOR1, active compounds read low 0.928 | S. cerevisiae deletion strains, locus YKL009W, strain mrt4, active compounds read low 1.01 | S. cerevisiae deletion strains, locus YKL068W, active compounds read low 1.01 | S. cerevisiae deletion strains, locus YKL085W, strain MDH1 (second series), active compounds read low 1.01 | S. cerevisiae deletion strains, locus YKL085W, strain MDH1, active compounds read low 1.01 | S. cerevisiae deletion strains, locus YKL160W, strain elf1, active compounds read low 0.995 | S. cerevisiae deletion strains, locus YKR001C, strain vps1, active compounds read low 1.01 | S. cerevisiae deletion strains, locus YKR026C, strain gcn3, active compounds read low 0.975 | S. cerevisiae deletion strains, locus YKR091W, strain srl3, active compounds read low 0.984 | S. cerevisiae deletion strains, locus YLL001W, strain dnm1, active compounds read low 1 | S. cerevisiae deletion strains, locus YLL026W, active compounds read low 0.982 | S. cerevisiae deletion strains, locus YLL041C, strain sdh2, active compounds read low 0.972 | S. cerevisiae deletion strains, locus YLR027C, strain aat2, active compounds read low 0.984 | S. cerevisiae deletion strains, locus YLR039C, strain RIC1, active compounds read low 1.03 | S. cerevisiae deletion strains, locus YLR058C, strain SHM2, active compounds read low 1.01 | S. cerevisiae deletion strains, locus YLR102C, strain apc9, active compounds read low 1.02 | S. cerevisiae deletion strains, locus YLR113W, strain HOG1, active compounds read low 1.02 | S. cerevisiae deletion strains, locus YLR221C, strain rsa3, active compounds read low 0.958 | S. cerevisiae deletion strains, locus YLR258W, strain gsy2, active compounds read low 0.961 | S. cerevisiae deletion strains, locus YLR262C, strain YPT6 (second series), active compounds read low 1.04 | S. cerevisiae deletion strains, locus YLR262C, strain YPT6, active compounds read low 1.09 | S. cerevisiae deletion strains, locus YLR268W, strain sec22, active compounds read low 1.01 | S. cerevisiae deletion strains, locus YLR320W, strain mms22, active compounds read low 0.963 | S. cerevisiae deletion strains, locus YLR342W, strain FKS1, active compounds read low 0.963 | S. cerevisiae deletion strains, locus YLR357W, strain rsc2, active compounds read low 0.963 | S. cerevisiae deletion strains, locus YLR370C, strain arc18, active compounds read low 0.956 | S. cerevisiae deletion strains, locus YLR371W, strain rom2, active compounds read low 1.02 | S. cerevisiae deletion strains, locus YLR384C, strain iki3, active compounds read low 0.968 | S. cerevisiae deletion strains, locus YLR418C, strain cdc73, active compounds read low 1.03 | S. cerevisiae deletion strains, locus YML016C, strain PPZ1, active compounds read low 1.05 | S. cerevisiae deletion strains, locus YML032C, strain rad52, active compounds read low 1.01 | S. cerevisiae deletion strains, locus YML120C, strain ndi1, active compounds read low 0.976 | S. cerevisiae deletion strains, locus YML124C, strain tub3, active compounds read low 1.01 | S. cerevisiae deletion strains, locus YMR058W, strain fet3, active compounds read low 0.993 | S. cerevisiae deletion strains, locus YMR078C, strain ctf18, active compounds read low 1.03 | S. cerevisiae deletion strains, locus YMR125W, strain sto1, active compounds read low 0.975 | S. cerevisiae deletion strains, locus YMR129W, active compounds read low 0.988 | S. cerevisiae deletion strains, locus YMR205C, strain PFK2, active compounds read low 0.997 | S. cerevisiae deletion strains, locus YMR223W, strain ubp8, active compounds read low 1.01 | S. cerevisiae deletion strains, locus YMR231W, strain pep5, active compounds read low 0.953 | S. cerevisiae deletion strains, locus YMR307W, strain GAS1, active compounds read low 1.03 | S. cerevisiae deletion strains, locus YNL067W, strain RPL9B, active compounds read low 1.01 | S. cerevisiae deletion strains, locus YNL071W, strain lat1, active compounds read low 0.972 | S. cerevisiae deletion strains, locus YNL183C, strain NPR1, active compounds read low 0.942 | S. cerevisiae deletion strains, locus YNL209W, strain ssb2, active compounds read low 0.984 | S. cerevisiae deletion strains, locus YNL233W, strain BNI4, active compounds read low 0.984 | S. cerevisiae deletion strains, locus YNL248C, strain rpa49, active compounds read low 0.977 | S. cerevisiae deletion strains, locus YNL250W, strain rad50, active compounds read low 1.02 | S. cerevisiae deletion strains, locus YNL271C, strain bni1, active compounds read low 1.01 | S. cerevisiae deletion strains, locus YNL298W, strain CLA4, active compounds read low 1.02 | S. cerevisiae deletion strains, locus YNL307C, strain MCK1, active compounds read low 1.02 | S. cerevisiae deletion strains, locus YNL322C, strain KRE1 (second series), active compounds read low 0.966 | S. cerevisiae deletion strains, locus YNR049C, strain mso1, active compounds read low 0.975 | S. cerevisiae deletion strains, locus YNR052C, strain pop2, active compounds read low 1.03 | S. cerevisiae deletion strains, locus YOL012C, strain htz1 1.95 | S. cerevisiae deletion strains, locus YOL147C, strain pex11, active compounds read low 1.01 | S. cerevisiae deletion strains, locus YOR001W, strain rrp6, active compounds read low 0.946 | S. cerevisiae deletion strains, locus YOR061W, strain CKA2, active compounds read low 1 | S. cerevisiae deletion strains, locus YOR069W, strain VPS5, active compounds read low 1 | S. cerevisiae deletion strains, locus YOR070C, strain gyp1, active compounds read low 0.979 | S. cerevisiae deletion strains, locus YOR080W, strain dia2, active compounds read low 0.966 | S. cerevisiae deletion strains, locus YOR083W, strain WHI5, active compounds read low 1.01 | S. cerevisiae deletion strains, locus YOR106W, strain vam3, active compounds read low 0.974 | S. cerevisiae deletion strains, locus YOR136W, strain idh2, active compounds read low 1.01 | S. cerevisiae deletion strains, locus YOR144C, strain elg1, active compounds read low 1 | S. cerevisiae deletion strains, locus YOR184W, strain ser1, active compounds read low 1 | S. cerevisiae deletion strains, locus YOR231W, strain MKK1, active compounds read low 0.99 | S. cerevisiae deletion strains, locus YOR265W, strain rbl2, active compounds read low 0.972 | S. cerevisiae deletion strains, locus YOR270C, strain vph1, active compounds read low 0.963 | S. cerevisiae deletion strains, locus YOR290C, strain snf2, active compounds read low 0.992 | S. cerevisiae deletion strains, locus YOR316C, strain cot1, active compounds read low 1 | S. cerevisiae deletion strains, locus YPL051W, strain arl3, active compounds read low 1 | S. cerevisiae deletion strains, locus YPL078C, strain atp4, active compounds read low 0.996 | S. cerevisiae deletion strains, locus YPL106C, strain sse1, active compounds read low 0.952 | S. cerevisiae deletion strains, locus YPL240C, strain hsp82, active compounds read low 0.978 | S. cerevisiae deletion strains, locus YPL256C, strain CLN2, active compounds read low 0.961 | S. cerevisiae deletion strains, locus YPR119W, strain clb2, active compounds read low 1.01 | S. cerevisiae deletion strains, locus YPR141C, strain kar3, active compounds read low 1.02 | S. cerevisiae deletion strains, locus YPR163C, strain tif3, active compounds read low 1 | S. cerevisiae deletion strains, locus YPR167C, strain met16, active compounds read low 1.02 | S. cerevisiae deletion strains, strain wtn01, active compounds read low 1 | S. cerevisiae strains, strain wild type, active compounds read low 0.992
